Inconclusive results are not listed. Active and inactive are the calls of the source. Rule for the calls: active = hit-call score of the fitted dose curve at least 0.9, where 1 is the maximum; inconclusive = response in the unintended direction; inactive = score below 0.9.
Molecular target: frog Peroxisome Proliferator-activated Receptor-gamma (PPARg), pparg (gene 397769) (UniProt P37234)
Assay: ATG_frPPARg_EcoTox2: Attagene TRANS-FACTORIAL EcoTox-2 HepG2 Assay for frog Peroxisome Proliferator-activated Receptor-gamma (PPARg)
Procedure: ATG_EcoTox2 is a cell-based, multiplexed assay created by modifying the existing Attagene TRANS-FACTORIAL system to include a panel of nuclear receptors from some or all the following species: human (Homo sapiens), african clawed frog (Xenopus laevis), rainbow trout (Oncorhynchus mykiss), japanese medaka (Oryzias latipes), and zebrafish (Danio rerio). The ECOTOX2-FACTORIAL format uses HepG2, a human liver cell line, with measurements taken at 24 hours after chemical dosing in a 24-well plate. ATG_frPPARg_EcoTox2 is one of 29 assay components calculated in the ATG_EcoTox2 assay. It is designed to make measurements of mRNA induction, a form of inducible reporter, as detected with fluorescence intensity signals by Reverse transcription polymerase chain reaction (RT-PCR) and Capillary electrophoresis technology.The assay endpoint ATG_frPPARg_EcoTox2 was analyzed in the positive analysis fitting direction relative to DMSO as the negative control and baseline of activity. Using a type of inducible reporter, measures of mRNA for gain-of-signal activity can be used to understand the reporter gene at the transcription factor-level as they relate to the gene PPARg. Furthermore, this assay endpoint can be referred to as a primary readout, because this assay has produced multiple assay endpoints where this one serves a reporter gene function. […]

frog Peroxisome Proliferator-activated Receptor-gamma (PPARg), pparg (gene 397769), sequence (P37234 whole entry, looked up): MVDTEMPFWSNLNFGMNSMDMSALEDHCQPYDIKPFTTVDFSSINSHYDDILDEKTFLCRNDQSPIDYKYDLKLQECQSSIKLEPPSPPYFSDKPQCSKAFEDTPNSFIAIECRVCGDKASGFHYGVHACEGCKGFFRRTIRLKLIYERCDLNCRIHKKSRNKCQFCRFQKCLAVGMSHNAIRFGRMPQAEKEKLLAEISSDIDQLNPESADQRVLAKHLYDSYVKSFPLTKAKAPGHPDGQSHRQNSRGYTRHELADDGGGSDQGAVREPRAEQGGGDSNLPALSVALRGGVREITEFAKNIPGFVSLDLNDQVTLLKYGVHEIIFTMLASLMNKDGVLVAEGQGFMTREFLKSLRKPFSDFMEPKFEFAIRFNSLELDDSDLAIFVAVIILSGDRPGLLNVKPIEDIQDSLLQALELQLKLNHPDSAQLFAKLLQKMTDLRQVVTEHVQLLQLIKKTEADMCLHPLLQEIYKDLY

With `CCCCOCN(C(=O)CCl)c1c(CC)cccc1CC` the outcome was “inactive”.
With `O=S(=O)(O)C(F)(F)C(F)(F)C(F)(F)C(F)(F)C(F)(F)C(F)(F)F` the outcome was “inactive”.

From PubChem BioAssay AID2284349 (EPA ToxCast)
